Assay results: PubChem BioAssay AID1159580 (chemical genetic matrix, 2015)
Values joined by “and” are separate entries in the source; they are usually repeats but may differ in a detail not shown here. Equal entries are not always repeated. About 2,000 (36%) of roughly 5,500 compounds were called active. Not shown: some 18% with an inconclusive outcome. No stated cut-off is given here; in the data, active means normalized growth mostly below about 0.91 (no sharp cut-off); inconclusive means no clear call, values can overlap the other calls; inactive means mostly above about 0.92. The list shows a part of the results.

Assay: chemical genetic growth profiling, strain panel (AID 1159580);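 further: tested at 20 µM; growth read once vehicle control cultures reached saturation at 30 °C; 1 = growth at the plate median or of vehicle wells; lower values mean less growth of the strain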
Settings: growth OD

Measured: normalized growth

CC1OC1P(=O)(O)O (stereo unspecified)
inactive: S. cerevisiae deletion strains, locus YKL009W, strain mrt4, hits give low values 0.991 | S. cerevisiae deletion strains, locus YKL068W, hits give low values 0.988 | S. cerevisiae deletion strains, locus YKL085W, strain MDH1 (second series), hits give low values 0.978 | S. cerevisiae deletion strains, locus YKL085W, strain MDH1, hits give low values 0.978 | S. cerevisiae deletion strains, locus YKL160W, strain elf1, hits give low values 0.971 | S. cerevisiae deletion strains, locus YKL190W, strain CNB1, hits give low values 1 | S. cerevisiae deletion strains, locus YKR001C, strain vps1, hits give low values 0.992 | S. cerevisiae deletion strains, locus YKR026C, strain gcn3, hits give low values 1 | S. cerevisiae deletion strains, locus YKR091W, strain srl3, hits give low values 0.988 | S. cerevisiae deletion strains, locus YLL001W, strain dnm1, hits give low values 0.982 | S. cerevisiae deletion strains, locus YLL026W, hits give low values 0.985 | S. cerevisiae deletion strains, locus YLL041C, strain sdh2, hits give low values 0.999 | S. cerevisiae deletion strains, locus YLR027C, strain aat2, hits give low values 0.975 | S. cerevisiae deletion strains, locus YLR039C, strain RIC1, hits give low values 0.991 | S. cerevisiae deletion strains, locus YLR058C, strain SHM2, hits give low values 0.996 | S. cerevisiae deletion strains, locus YLR102C, strain apc9, hits give low values 0.99 | S. cerevisiae deletion strains, locus YLR221C, strain rsa3, hits give low values 0.974 | S. cerevisiae deletion strains, locus YLR258W, strain gsy2, hits give low values 0.979 | S. cerevisiae deletion strains, locus YLR262C, strain YPT6 (second series), hits give low values 0.987 | S. cerevisiae deletion strains, locus YLR262C, strain YPT6, hits give low values 0.956 | S. cerevisiae deletion strains, locus YLR268W, strain sec22, hits give low values 0.986 | S. cerevisiae deletion strains, locus YLR320W, strain mms22, hits give low values 0.958 | S. cerevisiae deletion strains, locus YLR330W, strain CHS5, hits give low values 0.992 | S. cerevisiae deletion strains, locus YLR342W, strain FKS1 (second series), hits give low values 0.963 | S. cerevisiae deletion strains, locus YLR342W, strain FKS1, hits give low values 0.983 | S. cerevisiae deletion strains, locus YLR357W, strain rsc2, hits give low values 0.954 | S. cerevisiae deletion strains, locus YLR370C, strain arc18, hits give low values 0.999 | S. cerevisiae deletion strains, locus YLR371W, strain rom2, hits give low values 0.977 | S. cerevisiae deletion strains, locus YLR384C, strain iki3, hits give low values 0.995 | S. cerevisiae deletion strains, locus YLR418C, strain cdc73, hits give low values 0.963 | S. cerevisiae deletion strains, locus YML016C, strain PPZ1, hits give low values 0.99 | S. cerevisiae deletion strains, locus YML032C, strain rad52, hits give low values 0.997 | S. cerevisiae deletion strains, locus YML120C, strain ndi1, hits give low values 0.998 | S. cerevisiae deletion strains, locus YML124C, strain tub3, hits give low values 0.992 | S. cerevisiae deletion strains, locus YMR058W, strain fet3, hits give low values 0.998 | S. cerevisiae deletion strains, locus YMR078C, strain ctf18, hits give low values 0.982 | S. cerevisiae deletion strains, locus YMR125W, strain sto1, hits give low values 1.01 | S. cerevisiae deletion strains, locus YMR129W, hits give low values 1.01 | S. cerevisiae deletion strains, locus YMR205C, strain PFK2, hits give low values 0.962 | S. cerevisiae deletion strains, locus YMR223W, strain ubp8, hits give low values 0.971 | S. cerevisiae deletion strains, locus YMR231W, strain pep5, hits give low values 0.991 | S. cerevisiae deletion strains, locus YMR263W, strain SAP30, hits give low values 1.01 and 1 | S. cerevisiae deletion strains, locus YMR307W, strain GAS1, hits give low values 0.94 | S. cerevisiae deletion strains, locus YNL067W, strain RPL9B, hits give low values 1.03 | S. cerevisiae deletion strains, locus YNL071W, strain lat1, hits give low values 1 | S. cerevisiae deletion strains, locus YNL128W, strain TEP1, hits give low values 0.986 | S. cerevisiae deletion strains, locus YNL153C, strain GIM3, hits give low values 1.15 | S. cerevisiae deletion strains, locus YNL175C, strain NOP13, hits give low values 0.984 | S. cerevisiae deletion strains, locus YNL197C, strain WHI3, hits give low values 0.988 | S. cerevisiae deletion strains, locus YNL209W, strain ssb2, hits give low values 0.981 | S. cerevisiae deletion strains, locus YNL224C, strain SQS1, hits give low values 0.983 | S. cerevisiae deletion strains, locus YNL233W, strain BNI4, hits give low values 1 | S. cerevisiae deletion strains, locus YNL248C, strain rpa49, hits give low values 1.03 | S. cerevisiae deletion strains, locus YNL250W, strain rad50, hits give low values 0.952 | S. cerevisiae deletion strains, locus YNL271C, strain bni1, hits give low values 0.993 | S. cerevisiae deletion strains, locus YNL298W, strain CLA4, hits give low values 0.994 | S. cerevisiae deletion strains, locus YNL307C, strain MCK1, hits give low values 0.98 | S. cerevisiae deletion strains, locus YNL322C, strain KRE1 (second series), hits give low values 0.967 | S. cerevisiae deletion strains, locus YNL322C, strain KRE1, hits give low values 0.996 and 0.98 | S. cerevisiae deletion strains, locus YNR049C, strain mso1, hits give low values 1 | S. cerevisiae deletion strains, locus YNR052C, strain pop2, hits give low values 0.978 | S. cerevisiae deletion strains, locus YOL006C, strain TOP1, hits give low values 1.02 | S. cerevisiae deletion strains, locus YOL012C, strain htz1 1.02 | S. cerevisiae deletion strains, locus YOL147C, strain pex11, hits give low values 0.98 | S. cerevisiae deletion strains, locus YOR001W, strain rrp6, hits give low values 0.971 | S. cerevisiae deletion strains, locus YOR061W, strain CKA2, hits give low values 0.987 | S. cerevisiae deletion strains, locus YOR069W, strain VPS5, hits give low values 0.992 | S. cerevisiae deletion strains, locus YOR070C, strain gyp1, hits give low values 0.981 | S. cerevisiae deletion strains, locus YOR080W, strain dia2, hits give low values 1 | S. cerevisiae deletion strains, locus YOR083W, strain WHI5 (second series), hits give low values 0.997 | S. cerevisiae deletion strains, locus YOR083W, strain WHI5, hits give low values 0.95 | S. cerevisiae deletion strains, locus YOR106W, strain vam3, hits give low values 0.986 | S. cerevisiae deletion strains, locus YOR136W, strain idh2, hits give low values 0.994 | S. cerevisiae deletion strains, locus YOR144C, strain elg1, hits give low values 0.989 | S. cerevisiae deletion strains, locus YOR184W, strain ser1, hits give low values 0.972 | S. cerevisiae deletion strains, locus YOR265W, strain rbl2, hits give low values 0.977 | S. cerevisiae deletion strains, locus YOR270C, strain vph1, hits give low values 1.07 | S. cerevisiae deletion strains, locus YOR290C, strain snf2, hits give low values 0.992 | S. cerevisiae deletion strains, locus YOR316C, strain cot1, hits give low values 0.993 | S. cerevisiae deletion strains, locus YPL051W, strain arl3, hits give low values 0.977 | S. cerevisiae deletion strains, locus YPL055C, strain LGE1, hits give low values 1.06 | S. cerevisiae deletion strains, locus YPL078C, strain atp4, hits give low values 0.993 | S. cerevisiae deletion strains, locus YPL106C, strain sse1, hits give low values 0.959 | S. cerevisiae deletion strains, locus YPL240C, strain hsp82, hits give low values 0.997 | S. cerevisiae deletion strains, locus YPL241C, strain CIN2, hits give low values 0.996 | S. cerevisiae deletion strains, locus YPR119W, strain clb2, hits give low values 0.99 | S. cerevisiae deletion strains, locus YPR141C, strain kar3, hits give low values 0.985 | S. cerevisiae deletion strains, locus YPR163C, strain tif3, hits give low values 0.979 | S. cerevisiae deletion strains, locus YPR167C, strain met16, hits give low values 0.987 | S. cerevisiae deletion strains, strain wtn01, hits give low values 0.967 | S. cerevisiae strains, strain wild type, hits give low values 1
